# Compound activity (PubChem BioAssay)
# mHTT CaM bind = mutant huntingtin-calmodulin interaction inhibitors – biochemical, AlphaScreen, primary screen; AlphaScreen His-mHTT/GST-CaM binding, luminescence; inhibition, % at 15 µM; 190,000 tested, 3.6% active; AID 1671202, 2021;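 also: 0% = both proteins with DMSO and 100% = one protein alone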
# Target sequence (P42858 whole entry, looked up, stated change not applied): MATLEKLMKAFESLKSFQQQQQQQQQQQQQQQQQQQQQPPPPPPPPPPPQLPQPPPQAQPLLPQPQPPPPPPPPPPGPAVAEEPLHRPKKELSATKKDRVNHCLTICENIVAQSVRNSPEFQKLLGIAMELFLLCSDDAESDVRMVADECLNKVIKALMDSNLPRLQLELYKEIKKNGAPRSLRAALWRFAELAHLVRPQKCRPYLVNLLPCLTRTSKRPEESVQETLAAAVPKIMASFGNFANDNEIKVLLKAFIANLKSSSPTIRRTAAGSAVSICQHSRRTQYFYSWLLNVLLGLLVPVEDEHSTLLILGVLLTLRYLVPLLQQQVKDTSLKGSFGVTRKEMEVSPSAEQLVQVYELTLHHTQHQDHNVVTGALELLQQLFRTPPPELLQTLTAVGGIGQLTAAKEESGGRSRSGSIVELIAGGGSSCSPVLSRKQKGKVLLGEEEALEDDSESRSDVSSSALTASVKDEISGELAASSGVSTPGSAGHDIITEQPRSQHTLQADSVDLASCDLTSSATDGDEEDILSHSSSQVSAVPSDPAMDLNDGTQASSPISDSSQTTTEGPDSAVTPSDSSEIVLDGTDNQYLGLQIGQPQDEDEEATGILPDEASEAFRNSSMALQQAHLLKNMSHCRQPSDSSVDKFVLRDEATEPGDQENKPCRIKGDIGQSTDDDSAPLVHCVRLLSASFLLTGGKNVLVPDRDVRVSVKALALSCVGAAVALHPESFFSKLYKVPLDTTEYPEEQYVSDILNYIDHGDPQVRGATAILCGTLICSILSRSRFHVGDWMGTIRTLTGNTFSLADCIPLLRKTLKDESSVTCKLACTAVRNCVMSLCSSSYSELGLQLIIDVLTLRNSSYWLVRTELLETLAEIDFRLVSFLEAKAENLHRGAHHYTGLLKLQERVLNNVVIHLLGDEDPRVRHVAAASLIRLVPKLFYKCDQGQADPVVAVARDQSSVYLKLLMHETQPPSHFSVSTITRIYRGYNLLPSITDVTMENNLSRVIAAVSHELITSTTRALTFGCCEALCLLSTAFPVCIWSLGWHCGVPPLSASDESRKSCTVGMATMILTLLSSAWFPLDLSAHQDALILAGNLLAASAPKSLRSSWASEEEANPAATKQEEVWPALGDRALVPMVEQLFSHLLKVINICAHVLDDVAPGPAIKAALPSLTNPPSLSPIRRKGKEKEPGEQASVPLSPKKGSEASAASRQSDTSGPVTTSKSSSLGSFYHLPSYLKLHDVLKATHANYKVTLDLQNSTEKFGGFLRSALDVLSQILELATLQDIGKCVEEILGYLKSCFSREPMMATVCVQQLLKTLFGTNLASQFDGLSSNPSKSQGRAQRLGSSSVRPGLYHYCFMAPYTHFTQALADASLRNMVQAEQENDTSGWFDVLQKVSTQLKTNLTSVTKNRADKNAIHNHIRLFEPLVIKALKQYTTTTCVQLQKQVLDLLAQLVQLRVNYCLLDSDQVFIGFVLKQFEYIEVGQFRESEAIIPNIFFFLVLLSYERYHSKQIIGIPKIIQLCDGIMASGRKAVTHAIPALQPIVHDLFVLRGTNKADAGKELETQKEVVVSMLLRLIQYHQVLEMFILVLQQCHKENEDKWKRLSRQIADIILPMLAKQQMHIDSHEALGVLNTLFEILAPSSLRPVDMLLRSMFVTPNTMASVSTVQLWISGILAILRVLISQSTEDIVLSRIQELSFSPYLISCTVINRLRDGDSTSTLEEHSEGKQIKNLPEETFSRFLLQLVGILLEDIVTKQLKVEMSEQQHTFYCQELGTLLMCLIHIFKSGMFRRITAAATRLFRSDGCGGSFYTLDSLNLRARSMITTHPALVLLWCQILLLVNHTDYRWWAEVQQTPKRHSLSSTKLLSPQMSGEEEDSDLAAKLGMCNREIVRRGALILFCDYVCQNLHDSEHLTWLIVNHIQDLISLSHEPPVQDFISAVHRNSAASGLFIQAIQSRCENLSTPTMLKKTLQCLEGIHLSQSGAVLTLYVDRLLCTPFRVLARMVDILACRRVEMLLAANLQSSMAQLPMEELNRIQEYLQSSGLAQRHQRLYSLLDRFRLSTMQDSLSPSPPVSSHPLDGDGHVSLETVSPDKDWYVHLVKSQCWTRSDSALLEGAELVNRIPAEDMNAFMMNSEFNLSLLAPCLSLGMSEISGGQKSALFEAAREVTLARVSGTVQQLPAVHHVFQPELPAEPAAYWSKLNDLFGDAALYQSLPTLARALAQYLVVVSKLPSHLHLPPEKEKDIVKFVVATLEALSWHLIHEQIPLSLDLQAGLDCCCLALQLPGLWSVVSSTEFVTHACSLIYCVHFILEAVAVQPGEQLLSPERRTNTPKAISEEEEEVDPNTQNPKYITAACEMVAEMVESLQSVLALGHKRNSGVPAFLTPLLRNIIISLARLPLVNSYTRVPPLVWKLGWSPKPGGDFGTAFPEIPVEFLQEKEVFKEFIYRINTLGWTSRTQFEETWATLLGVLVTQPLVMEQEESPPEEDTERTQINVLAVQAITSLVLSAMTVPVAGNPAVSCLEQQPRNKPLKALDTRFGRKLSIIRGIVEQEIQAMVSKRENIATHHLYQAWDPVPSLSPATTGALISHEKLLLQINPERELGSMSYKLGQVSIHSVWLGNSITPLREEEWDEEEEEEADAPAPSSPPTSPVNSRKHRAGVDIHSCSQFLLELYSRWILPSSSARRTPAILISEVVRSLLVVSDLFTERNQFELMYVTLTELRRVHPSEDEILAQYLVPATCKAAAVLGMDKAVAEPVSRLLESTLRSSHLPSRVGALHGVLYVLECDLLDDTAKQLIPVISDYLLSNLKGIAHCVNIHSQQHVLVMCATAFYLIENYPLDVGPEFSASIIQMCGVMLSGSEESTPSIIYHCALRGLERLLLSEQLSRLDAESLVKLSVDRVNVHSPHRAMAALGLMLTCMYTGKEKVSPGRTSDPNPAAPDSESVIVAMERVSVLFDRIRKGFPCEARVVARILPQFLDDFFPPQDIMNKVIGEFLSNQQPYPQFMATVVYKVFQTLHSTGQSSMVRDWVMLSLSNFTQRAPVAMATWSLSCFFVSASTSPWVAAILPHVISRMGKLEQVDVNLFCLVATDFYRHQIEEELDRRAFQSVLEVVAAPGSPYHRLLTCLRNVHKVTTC
# Pf apPOL inh = Pf-apPOL inhibitors, biochemical, fluorescence; AID 1794808, 2022; Recombinant Pf-apPOL, molecular beacon fluorescence, 1.5 h; 210,000 tested, 0.25% active; inhibition, % at 10 µM
# Active calls of the source: *; i = inactive; x = not tested or not shown; + = active, no number; ! = not active in a repeat. Sampled rows, rich in hits. Any-hit rate of the full collection: about 3.6%. Rule as the data show it: active = inhibition above about 50%; inactive = the rest.
SMILES,mHTT CaM bind,Pf apPOL inh
Cc1c(C)n(CC(O)CNc2ccc(I)cc2)c2ccccc12 (configuration not stated),99*,5
CCOc1ccc(N2C(=O)/C(=C/c3ccccc3OC)N=C2c2ccc(OC)c(OC)c2)cc1,-51,-2
O=C(NCCc1ccccc1)C1CCN(Cc2ccccc2)CC1,-1,9
Cn1nc(-c2nc(-c3ccccc3)no2)c2c1CCN(C(=O)c1cc(F)ccc1Cl)C2,0,-2
Cc1ccc2c(c1)NC1(CCN(C(=O)c3cccc(F)c3)CC1)c1cccn1-2,62*,1
Cc1ccc(C)c(S(=O)(=O)n2nnc3cc(Cl)ccc32)c1,-6,-2
O=c1[nH]c2ccc(Cl)cc2c(-c2ccccc2)c1[N+](=O)[O-],17,-2
NNC(=O)c1c(NC(=O)c2ccccc2)sc2c1CCC2,64*,-9
CS(=O)(=O)N(Cc1ccccc1)c1ccc(C(=O)Nc2ccc(F)cc2)cc1,7,0
COc1ccc(C(O)c2nccn2C)cc1 (configuration not stated),-5,52*
O=C1C(=O)N(Cc2ccccc2)c2ccc(Br)cc21,48,5
O=C(O)CC1Nc2ccccc2NC1=O (configuration not stated),4,2
Cc1cc(C(=O)Nc2ccc3c(c2)CN(C(=O)C(C)C)CC3)c(C)o1,-6,-6
Cc1ccc(-c2nc(C(=O)NCc3ccccc3Cl)cs2)n1C,59*,0
CCOc1ccc(N(C(C)C(=O)NC2CC3CCC2C3)S(C)(=O)=O)cc1 (configuration not stated),-2,-55
Cc1ccc2c(c1)-c1c(ssc1=S)C(C)(C)N2,52*,x
CCOc1ccc(N2COc3cc4c(cc3C2)OCO4)cc1,8,-14
COc1ccc(-c2csc(/C(C#N)=C/c3ccco3)n2)cc1,-11,4
CC(=O)N1CCN(C(=O)c2cc3cn(C(C)C)cc3s2)CC1,13,-1
O=S(=O)(Nc1ccc(Nc2ccccc2)c(NS(=O)(=O)c2ccccc2)c1)c1ccccc1,63*,-2
Cc1cc(N)c(-n2cc3c(c2-c2ccccc2)c(=O)n(C)c(=O)n3C)cc1C,13,82*
COc1ccc(/C=C(\C#N)c2ccc(OC)c(OC)c2)cc1OC,14,-5
O=C(O)CC(C(=O)O)c1ccco1 (configuration not stated),-3,x
CCN(CCNC(=O)C1CCN(c2nccc(C)n2)CC1)Cc1ccccc1,-1,-6
COc1ccc(C(=O)Nc2ccc(N3CCCC3)cc2)cc1,99*,1
SMILES,mHTT CaM bind,Pf apPOL inh
Cc1oc(C2CCN(C(=O)C(C)C)CC2)nc1C(=O)N1CCCC1,-2,-1
Cc1ccccc1CN1C(=O)/C(=C/C(=O)O)Sc2ccccc21,27,28
Cc1cccc(CN2CCCn3nc(C(=O)NCCC(C)C)cc3C2=O)c1,5,1
COCc1ccc(-c2c(-c3ccccc3OC)sc3ccccc23)cc1,-38,-3
N#CC1=C(N)N(c2ccc(Cl)cc2)C2=C(C(=O)CCC2)C1c1cc(Br)cs1 (configuration not stated),55*,-10
O=S(=O)(c1cccn2cnnc12)N(Cc1ccc(F)cc1)c1ccc(F)cc1,32,25
NC(=O)C1=CNCCC1C(F)(F)F (configuration not stated),x,-5
Cc1cccc(-n2cnc(C(=O)NCc3ccccc3F)n2)c1,-2,-3
CC(=O)NC(c1ccc(C)cc1)c1cc(Cl)c2cccnc2c1O (configuration not stated),100*!,2
COc1ccc(/C=C2\SC(=O)N(CN3CCCCC3)C2=O)c(OC)c1,6,-9
Cc1ccc(NC(NC(=O)c2cccs2)C(=O)c2ccccc2)cc1C (configuration not stated),-3,-1
COc1cccc(C2N(c3ccc(Cl)c(Cl)c3)C(=O)C3CCCN32)c1OC (configuration not stated),100*,-4
Cc1ccc(C(=O)CC(=O)c2ccccc2C)c(O)c1,37,4
COc1ccc2c(c1)c(=O)c1ccccc1n2CC(=O)Nc1cccc(C(F)(F)F)c1,54*,0
CC1=NOC(=O)/C1=C/c1ccccc1OCc1ccc(Br)cc1,54*,1
O=C(c1ccc(N2CCc3ccccc32)c([N+](=O)[O-])c1)N1CCC2(CC1)OCCO2,77*,-6
COc1ccc(NC(=O)N2CCc3nc[nH]c3C2)c(OC)c1,13,73*
c1ccc(C2=NN3C(C2)c2ccccc2OC3c2cccnc2)cc1 (configuration not stated),39,-3
Cc1ccc(C(=O)NC2CCCC2)c(Cl)c1,-12,-2
O=C(NCc1ccccc1F)C1CC(=O)N(Cc2ccccc2F)C1 (configuration not stated),-3,-4
O=C(NC(c1ccccc1)c1ccccc1)c1cccnc1,-5,3
COc1ccc(OC)c(C2N(c3cc(C)on3)C(=O)C3CCCN32)c1 (configuration not stated),0,-3
CCc1ccc2c(c1)C1(NN=C(c3ccc(C)cc3)S1)C(=O)N2 (configuration not stated),100*,2
CN1c2ccccc2C(=O)NC12CCN(C(=O)NCCc1ccccc1)CC2,2,-7
Cc1ccc2c(c1)/C(=C/c1nc3ccccc3c(=O)n1-c1ccccc1[N+](=O)[O-])C(=O)N2,86*,2
SMILES,mHTT CaM bind,Pf apPOL inh
O=C(c1cccc(-c2nc(-c3ccccc3)no2)c1)N1CCCCC1,3,-4
Cc1ccc(-c2n[nH]c3c2CN(C(=O)c2ccoc2)CC3)cc1,10,-9
CCOCCCNC(=O)C1CC(=O)N(CCc2c[nH]c3ccc(F)cc23)C1 (configuration not stated),1,1
O=C1OC(/C=C/c2cccc([N+](=O)[O-])c2)=NC/1=C\c1cccnc1,4,0
CCc1cc2c3c(c1)C(C)=CC(C)(C)N3C(=O)C2=O,72*,6
CCc1nc(C2CCN(C(=O)c3ccc(OC)nc3OC)CC2)n[nH]1,2,-1
CC(C)(C)C(=O)C=C1C(=O)Nc2ccc(Br)cc21,x,-1
COc1ccc(C2C=C(c3cccc(Br)c3)Nc3nnnn32)cc1OC (configuration not stated),65*,4
O=C(CN1c2ccccc2Sc2ccccc21)NN=Cc1cccs1,x,-5
Cc1cccc(-c2cc3n(n2)CCCN(C(=O)Cc2ccccc2F)C3)c1,73*,-3
